Measurements reported in the supplement of paper PMC12532568.
Structures can show the parent of a compound that is named as a salt.

tested on: Danio rerio larvae Tg(actc1b:ZsGreen-LC3), 3 dpf; assay: LC3 puncta relative area vs vehicle, with NH4Cl (autophagic flux) (log2 fold change); higher = more autophagy; settings: 10 µM; treatment time 16 h; NH4Cl: + 100 mM, 4 h
Experimental: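 Transgenic Tg(actc1b:ZsGreen-map1lc3) zebrafish larvae (2 dpf) were treated for 16 h with Tocris library compounds at 10 µM (n = 12 larvae per compound). Skeletal-muscle LC3 puncta area relative to body area was measured by high-content confocal imaging before and after 4 h of 100 mM NH4Cl (autophagic flux), normalised to vehicle (DMSO), and reported as log2 fold change.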

Compound | LC3 puncta (log2)
Fc1ccc(C(OCCN2CCN(CCCc3ccccc3)CC2)c2ccc(F)cc2)cc1 | 0.781
Cn1cnc(CCN)c1 [N?-Methylhistamine dihydrochloride] | 0.559
Cc1nc(N)sc1CCN [Amthamine dihydrobromide] | 0.697
c1ccc2sc(C3(N4CCCCC4)CCCCC3)cc2c1 [BTCP maleate] | 0.575
CN(C(=O)Cc1ccccc1)C(CN1CCCC1)c1ccccc1 (stereo not given) [N-MPPP Hydrochloride] | 0.566
CC(C)[C@@]1(NC(=O)[C@@H]2C[C@@H]3c4cccc5[nH]cc(c45)C[C@H]3N(C)C2)O[C@@]2(O)[C@@H]3CCCN3C(=O)[C@H](Cc3ccccc3)N2C1=O [Dihydroergocristine mesylate] | 0.198
NC(C(=O)O)c1nn[nH]n1 (racemic) [(RS)-(Tetrazol-5-yl)glycine] | 0.357
CCCN(C/C=C/I)C1CCc2ccc(O)cc2C1 (stereo not given) [7-Hydroxy-PIPAT maleate] | 0.264
C(=C\c1ccccc1)/CN1CCN(CCOC(c2ccccc2)c2ccccc2)CC1 | 0.791
c1ccc(CCCN2CCN(CCOC(c3ccccc3)c3ccccc3)CC2)cc1 | 0.346
N[C@@H](Cn1oc(=O)[nH]c1=O)C(=O)O [L-Quisqualic acid] | 0.686
CN(C(=O)Cc1ccc(Cl)c(Cl)c1)[C@H](CN1CCCC1)c1ccccc1 [ICI 199,441 hydrochloride] | 0.486
CC(C(=O)OC1CC2CCC(C1)N2C)c1ccc(Br)cc1 (stereo not given) [PG-9 maleate] | 0.169
N[C@@]1(C(=O)O)CC[C@@H](C(=O)O)C1 | 0.292
CC(=O)N1CC[N+](C)(C)CC1 [4-Acetyl-1,1-dimethylpiperazinium iodide] | 0.151
COc1ccc(C(=O)N2CCCC2=O)cc1 [Aniracetam] | 0.0699
CC[N+](CC)(CCCNC1=CC(=O)C(NCCC[N+](CC)(CC)Cc2ccccc2)=CC1=O)Cc1ccccc1 [Benzoquinonium dibromide] | 0.386
N=C(NCc1ccc(Cl)cc1)SCCCc1c[nH]cn1 [Clobenpropit dihydrobromide] | 0.922
CO[C@]12C[C@@H](COC(=O)c3cncc(Br)c3)CN(C)[C@@H]1Cc1cn(C)c3cccc2c13 [Nicergoline] | 0.397
CS(=O)(=O)Nc1ccc(Cc2noc(-c3ccc4[nH]cc(CCN)c4c3)n2)cc1 | 0.382

Compound | LC3 puncta (log2)
CCCN(CCC)C1CCc2ccc(O)cc2C1 (stereo not given) [7-Hydroxy-DPAT hydrobromide] | 0.179
O=C(Cc1ccc(Cl)c(Cl)c1)N1CCCCC1CN1CCCC1 (stereo not given) | 0.493
O=C(O)/C=C/CO [trans-4-Hydroxycrotonic acid] | 0.0547
O=C1NCN(c2ccccc2)C12CCN(CC1COc3ccccc3O1)CC2 (stereo not given) [Spiroxatrine] | 0.649
c1ccc(CCCCN2CCC(c3ccccc3)CC2)cc1 [4-PPBP maleate] | 0.486
CCCN(CCC)C1CCc2cccc(O)c2C1 (stereo not given) [8-Hydroxy-DPAT hydrobromide] | 0.325
Oc1ccc2c3c1O[C@H]1c4[nH]c5ccccc5c4C[C@@]4(O)[C@@H](C2)N(CC2CC2)CC[C@]314 [Naltrindole hydrochloride] | 0.551
CC(=O)NCCc1c[nH]c2ccccc12 [N-Acetyltryptamine] | 0.0329
O=C(O)Cc1cccnc1C(=O)O [Homoquinolinic acid] | 0.499
O=c1[nH]oc2c1CCNC2 [THIP hydrochloride] | 0.742
Clc1cccc(SC2CCNCC2)n1 [Anpirtoline hydrochloride] | 0.148
CC(N)Cc1cnc[nH]1 (stereo not given) | 0.293
CN1[C@@H]2CC[C@H]1C[C@@H](OC(=O)c1cc(Cl)cc(Cl)c1)C2 | 0.686
COc1ccc(CNC(=O)/C=C/c2ccc3[nH]cc(CCN(C)C)c3c2)cc1 | 0.115
CCCCCCC[n+]1ccc(-c2cc[n+](CCCCCCC)cc2)cc1 [DHBP dibromide] | 0.343
COC(=O)[C@@H](N)CCCNC(=N)N[N+](=O)[O-] [L-NAME hydrochloride] | 0.657
CC(CN)CC(=O)O (stereo not given) [3-Methyl-GABA] | 0.425
Cc1[nH]c2ccc(O)cc2c1CCN [2-Methyl-5-hydroxytryptamine hydrochloride] | 0.337
O=C(CCCN1CCC2(CC1)C(=O)N(Cc1cccc(F)c1)CN2c1ccccc1)c1ccc(F)cc1 [3'-Fluorobenzylspiperone maleate] | 1.38
C[C@H](N)Cc1cnc[nH]1 | 0.58
